# In PubChem BioAssay:
# Active and inactive are the calls of the source.
# What was measured:
# [1] = compound effects on lung adenocarcinoma cell viability – A549, calcein-AM fluorescence, 48 h, basal, profiling panel (AID 1162); settings: higher = more signal
# [2] = compound effects on differentiated 3T3-L1 adipocyte viability – cell-based, 3T3-L1 adipocytes, calcein-AM fluorescence, 48 h, basal, profiling panel (AID 1163); settings: 3T3-L1 adipocytes viability, higher = more signal
# [3] = compound effects on hepatocellular carcinoma cell viability – HepG2, calcein-AM fluorescence, 48 h, basal, profiling panel (AID 1164); settings: higher = more signal
# [4] = compound effects on multiple myeloma cell viability – MM1S, calcein-AM fluorescence, 48 h, basal, profiling panel (AID 1165); settings: higher = more signal;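 note: viability of MM1S multiple myeloma cells under basal unstimulated conditions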
# [5] = calcein-AM signal in unstimulated myeloma cells – cell-based, calcein-AM fluorescence, 48 h, PK04 Diversity Set, profiling panel (AID 1166); settings: RPMI8226 myeloma viability, higher = more signal;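 note: cells grown under basal conditions without added stimulus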
# [6] = JC-1 mitochondrial signal, unstimulated HepG2 cells – cell-based, JC-1 fluorescence, 24 h, 100 nL compound, profiling panel (AID 1167); settings: HepG2 mitochondrial potential, higher = more signal
# [7] = JC-1 mitochondrial signal, unstimulated adipocytes – cell-based, JC-1 fluorescence, 3T3-L1 adipocytes, 24 h, 100 nL compound, profiling panel (AID 1168); settings: JC-1 mitochondrial fluorescence, higher = more signal, called active from +8 up or from −8 down
# [8] = JC-1 mitochondrial signal, unstimulated myeloma cells – cell-based, JC-1 fluorescence, RPMI8226, 24 h, 100 nL compound, profiling panel (AID 1169); settings: JC-1 mitochondrial potential fluorescence, higher = more signal
# [9] = JC-1 mitochondrial signal, unstimulated MM1S myeloma – cell-based, JC-1 fluorescence, 24 h, 100 nL compound, profiling panel (AID 1170); settings: MM1S mitochondrial potential, higher = more signal
# [10] = resazurin metabolic signal in A549 cells – cell-based, resazurin fluorescence, 24 h, PK04 Diversity Set, profiling panel (AID 1171); settings: A549 viability, higher = more signal, called active from +8 up or from −8 down
# Note: test concentration not given here.
SMILES,z-score [1],z-score [2],z-score [3],z-score [4],z-score [5],z-score [6],z-score [7],z-score [8],z-score [9],z-score [10]
CCCNC(=O)OC[C@H]1O[C@H](CCON=Cc2ccc(C(=O)N3[C@H](c4ccc(C)cc4)[C@@H](C)CC[C@H]3C(=O)OC)cc2)C=C[C@@H]1Oc1ccc(OC)cc1,-0.167,0.885,-0.0578,-0.164,-0.581,2.75,-3.26 (inactive),0.694,0.235,-0.471 (inactive)
C[n+]1ccc(-c2ccc(CO)cc2)cc1,-1.45,-0.84,-0.0981,-0.31,-0.196,-1.04,-0.872 (inactive),-0.634,0.236,-0.939 (inactive)
CCOC(=O)NN=C1C[C@@H](O)[C@@H](O)[C@@H]2[C@@H]3C(=O)N(c4ccc(F)cc4F)C(=O)[C@@H]3CC[C@@H]12,0.187,-0.384,-1.12,0.218,0.617,0.333,0.076 (inactive),0.285,-0.326,0.485 (inactive)
C=CC[C@@H]1C=C[C@H](ON=C[C@@H](C)[C@H](OCc2ccccc2)C(C)C)[C@@H](CO)O1,-0.475,-0.162,-0.746,-1.55,-0.958,-1.94,-0.87 (inactive),-0.419,-0.874,0.0506 (inactive)
CCCNC(=O)OC[C@H]1O[C@H](c2ccccc2)C=C[C@@H]1Oc1ccc(OC)cc1,-0.365,0.125,-0.138,-0.543,-0.0859,-0.362,-0.307 (inactive),-0.215,0.0375,-0.745 (inactive)
CCOC(=O)[C@H](CC(C)C)NC(=O)CCC1CC(OC(=O)NCc2ccc3c(c2)OCO3)CC2(CCCC(COC(=O)NCCCN3CCCC3=O)O2)O1 (stereo not given in full),0.526,-0.268,-0.106,-0.181,0.514,0.553,0.875 (inactive),-0.838,-0.328,0.142 (inactive)
Cc1cc2c(nc1C)CCCCN2CC(C)ON=C1[C@H]2CCn3c(=O)n(-c4ccccc4)c(=O)n3[C@H]2[C@H](O)[C@@H]2O[C@H]12 (stereo not given in full),-0.333,-0.0663,0.305,-0.767,-1.21,-0.439,-0.521 (inactive),0.407,-0.974,-1.53 (inactive)
CON=CC[C@@H]1C=C[C@H](OC(C)=O)[C@@H](COC(C)=O)O1,0.779,-0.221,-0.0589,-1.09,-0.0741,0.308,-0.835 (inactive),-0.589,-0.0369,-0.357 (inactive)
CCOC(=O)[C@H](Cc1ccccc1)NC(=O)CCC1CC(OC(=O)NCc2cccc3ccccc23)CC2(CCCC(COC(=O)NCc3ccccc3)O2)O1 (stereo not given in full),0.143,0.919,-1.03,0.418,-0.653,1.12,-0.39 (inactive),-0.839,-1.18,0.682 (inactive)
CCOC(=O)[C@H](Cc1ccccc1)NC(=O)CCC1CC(OC(=O)NCc2cccc3ccccc23)CC2(CCCC(COC(=O)NCC(c3ccccc3)c3ccccc3)O2)O1 (stereo not given in full),1.15,-0.0155,-0.808,-3.22,0.632,0.353,-0.151 (inactive),-0.107,-0.886,1.36 (inactive)
O=C1[C@H]2[C@H]3[C@H](O)[C@H](O)CC(=NOC[C@@H](O)COCc4ccco4)[C@@H]3CC[C@H]2C(=O)N1C[C@@H]1CCCO1,0.863,-1.2,-0.128,0.524,-0.295,0.607,1.25 (inactive),-0.32,-0.796,0.0753 (inactive)
Cc1cc2c(nc1C)CCCCN2CC(C)ON=C[C@@H](C)[C@H](OCc1ccccc1)C(C)C (stereo not given in full),-0.672,-0.44,-1.27,-2.94,-3.77,-1.91,-1.4 (inactive),-0.262,0.034,4.05 (inactive)
CC[C@@H](c1ccccc1)n1c(=O)n2n(c1=O)[C@H]1[C@H](O)[C@@H]3O[C@@H]3C(=O)[C@H]1CC2,-0.0457,1.16,-0.481,-3.07,-2.84,-0.914,-0.491 (inactive),-0.924,-1.72,-0.565 (inactive)
CO[C@@H]1COC(=O)CC=C[C@@H](C)[C@H](OC)COC(=O)[C@@H](C)COC(=O)CC=C[C@H]1C,0.865,-0.159,1.48,0.397,-0.802,1.11,-0.661 (inactive),0.338,0.253,0.134 (inactive)
Cc1ccc(S(=O)(=O)n2c3ccccc3c3nnc(C(=O)c4ccccc4)nc32)cc1,1.8,0.294,-0.284,-0.377,0.271,-2.96,0.839 (inactive),-0.248,-0.956,-0.721 (inactive)
